Screens (PubChem BioAssay)
RGS4 inhibitor: human RGS4 inhibition. Transcreener GDP fluorescence polarization, RGS4-accelerated GTP hydrolysis. AID 504845. 0.039% of 390,000 active. Potency, µM (doses to about 114 µM), without a hit: at the highest dose activity change, negative = inhibition, most hits filed as inhibitors; further: on the % scale 0 is the no-effect control and ±100 the full control effect; nearly all actives have a fitted effect of over 75% in size
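MLSMR compounds (23 nl, pin-transferred) preincubated 10 min at room temperature with a 500nM (2x) first reagent, then RGS4 at 900nM (2x) plus Transcreener GDP mix added; fluorescence polarization (620/688 nm) read before and after 90 min at 30 °C.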
EPAC2 agonist: agonists of human EPAC2 (RAPGEF4) | Q8WZA2 | EPAC2 activation, biochemical qHTS; response scale: 100% = 6.5 mM cAMP response | Potency, µM (series often up to 154 µM), for inactives: at the highest dose activation, usual class: activators | 0.079% of 360,000 active; further: nearly all actives have a fitted effect of over 50% in size
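EPAC2 (100 nM) mixed with Rap1B loaded with BODIPY-GDP (250 nM) plus 50 uM unlabeled GDP; compounds pinned in, 5 min RT, then read every 5 min for 30 min (ex 480, em 540 nm). Normalized to cAMP control.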
EPAC2 antag: blocks human EPAC2 exchange factor; Potency, µM (doses to about 114 µM), without a hit: top-dose activity, negative = inhibition, most hits filed as inhibitors; Q8WZA2; 0.18% of 360,000 active; EPAC2 GEF exchange of Rap1B-BODIPY-GDP, fluorescence; further: on the % scale 0 is the no-effect control and ±100 the full control effect; nearly all actives have a fitted effect of over 45% in size
BRCA1 expr up: activators of BRCA1 expression; MCF7-BRCA1-FFLuc reporter, luminescence, 48 h; response scale: scaled: vehicle 0%, 10 µM genistein 100%; 1.1% of 380,000 active; Potency, µM (highest dose often 46.1 µM), inactives show top-dose activation, most hits filed as activators; further: nearly all actives have a fitted effect of over 80% in size
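First, MCF7-BRCA1-FFLuc cells (2000/well) attach for 2 h; next, compounds are pin-added and incubated 48 h at 37 °C; finally, luciferase reagent is added and luminescence read after 15 min.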
EPAC1 antagonist: blocks human EPAC1 exchange factor | O95398 | EPAC1 GEF assay, Rap1b-BODIPY-GDP exchange fluorescence | Potency, µM (series often up to 115 µM), for the others: at the highest dose activity change, negative = inhibition, most hits filed as inhibitors | 0.14% of 360,000 active;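 further: plate controls were vehicle for no effect and positive control for full effect; nearly all actives have a fitted effect of over 50% in size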
EPAC1 agonist: agonists of human EPAC1 | O95398 | EPAC1 agonist qHTS, biochemical assay; response scale: 100% = response to 6.5 mM cAMP | Potency, µM (series often up to 154 µM), for the others: at the highest dose activation, actives largely listed as activators | 0.073% of 360,000 active; further: nearly all actives have a fitted effect of over 60% in size
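Compounds were pinned as a concentration titration into mixtures of EPAC1 (100 nM), BODIPY-GDP-loaded Rap1B (250 nM) and GDP (50 uM). After 5 min at room temperature, fluorescence was followed for 30 min; activity was scaled to 6.5 mM cAMP.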
Active calls of the source: *; ? = inconclusive; . = no result shown; [ ] = dose if it differs, or a comment. A selection: hits, their analogues and other compounds. The true share with any hit is near 1.3%. The call rests on the fitted dose curve; in most records, active means well fitted curve in the direction sought with a large enough effect; inconclusive means small, poorly fitted or top-dose-only effect, or another doubt; inactive means no such curve, though single readings can be large; an effect the other way counts as inactive or inconclusive. Potency means the concentration at half of the fitted maximal effect.

SMILES	RGS4 inhibitor	EPAC2 agonist	EPAC2 antag	BRCA1 expr up	EPAC1 antagonist	EPAC1 agonist
O=C(Nc1ccc([N+](=O)[O-])cc1)c1ccccc1F	9%[11.4 µM]	-3%	3%	4.5µM*	18%	-2%
COc1ccc(C(=O)OCC(=O)c2ccc[nH]2)c(OC)c1	-4%	4%	-1%	8.9µM*	-11%	6%
Cc1cc(C)n(Cc2ccccc2)c(=O)c1S(=O)(=O)c1ccccc1	-20%	14%	2%	1%	-6%	0%
O=C(Nc1nccs1)c1cncc(Br)c1	2%	1%	-3%	3.5µM*	-19%	7%
O=C(/C=C/c1ccncc1)c1ccc2c(c1)OCCO2	?	7%	1%	-55%	-5%	6%
CCCOc1ccc(Cc2nn3c(=O)/c(=C/c4ccco4)sc3nc2=O)cc1	?	-9%	7%	-3%	-4%	7%
O=C(Nc1ccccc1C(=O)O)c1ccc(Br)o1	-20%	2%	14%	14µM*	9%	4%
CC(=O)N1CCN(S(=O)(=O)c2ccc(S(=O)(=O)NC3CC3)cc2)CC1	-7%	6%	21%	1%	18%	2%
CC(C)(C)CC(=O)Nc1ccc(Nc2ccccc2)cc1	-1%	-1%	-3%	6.3µM*	-15%	4%
OCCC1CN(CCCn2cccn2)CCN1C1CCCCC1 (configuration not stated)	-3%	21%	26%	2%	-9%	4%
COc1ccccc1CNC(=O)Cc1ccc(OC)c(OC)c1	6%	-6%	3%	-20%	1%	6%
Clc1ccc(-c2cc3ccccc3nc2N2CCCC2)cc1	-20%	8%	6%	-9%	-3%	17%
COc1ccc(C(=O)NCC(c2ccco2)S(=O)(=O)c2cccs2)cc1 (configuration not stated)	9%	.	.	.	.	.
Cc1ccc(NC(=O)CSc2ncccn2)c([N+](=O)[O-])c1	-13%	-3%	5%	11µM*	9%	-2%
COC(=O)c1ccc(/C=N/Nc2nc3ccccc3[nH]2)cc1	-15%	3%	6%	3.2µM*	5%	-5%
O=C(C1CCC1)N1CCN(S(=O)(=O)c2cc(F)ccc2F)CC1	-5%	-1%	6%	15%	-15%	4%
O=C(/C=C/c1ccc2c(c1)OCCCO2)c1ccccc1O	-26%	0%	-9%	102%	-5%	9%
COc1ccc(-c2csc(N3CCC(C(N)=O)CC3)n2)cc1	-19%	6%	-15%	?	?	-2%
Nc1ccc(Br)c2c1C(=O)c1ccccc1C2=O	9%[11.4 µM]	1%	20%	49%	-1%	2%
NC(=O)CSc1nnc(-c2cccs2)n1Cc1ccco1	-12%	6%	-3%	-17%	9%	12%
Cc1cc(/C=C2/C(=O)NN(c3ccccc3)C2=O)c(C)n1-c1cccc(O)c1	11%	0%	-8%	19%	?	-7%
CC(=O)Oc1ccc(/C=C2/CCc3ccccc3C2=O)cc1	-30%	11%	-22%	13µM*	-6%	7%
NC(=O)C1CCN(C(=O)CSc2nc3ccccc3o2)CC1	-18%	2%	9%	-7%	-2%	-5%
CCOc1ccc(-n2c(=O)[nH]c3sc4c(c3c2=O)CCCC4)cc1	-6%	8%	16%	2%	7%	16%
CCCn1nc(NC(=O)c2ccccn2)c2cc3cc(C)ccc3nc21	0%	14%	-3%	11µM*	-11%	7%
SMILES	RGS4 inhibitor	EPAC2 agonist	EPAC2 antag	BRCA1 expr up	EPAC1 antagonist	EPAC1 agonist
COC(=O)c1ccc(-c2ccc(F)cc2)nc1C	-4%	2%	2%	?	5%	0%
COc1ccc(OCC(=O)Nc2ccc(-c3nc4cc(C)c(C)cc4o3)cc2)cc1	3%	.	.	-28%	.	.
Cc1ccc(Nc2ncnc3ccccc23)cc1	-2%	6%	4%	5.6µM*	-12%	13%
Cc1ccnc(SCC(=O)c2cc3ccccc3o2)n1	10%	9%	-27%	8.9µM*	-23%	13%
COCCNC(=O)C(c1ccc(Cl)cc1)N(C(=O)CCC(=O)Nc1ccccn1)C1CCCC1 (configuration not stated)	-32%	7%	-7%	14%	-5%	-2%
C=CCN1C(=O)/C(=C2/Sc3ccccc3N2CC)SC1=S	-7%	5%	16%	12%	8%	-12%
C=CCSc1nnc(-c2ccc(Cl)cc2Cl)o1	-3%	6%	7%	?	16%	7%
O=c1[nH]ncc2c3ccccc3n(Cc3cccc(Cl)c3)c12	-42%	?	101%	-31%	98%	79µM*
Cc1ccc2oc(C(=O)N3CCCCCC3)c(C)c2c1	-1%	9%	56µM*	5.6µM*	6%	4%
CCC(CO)Nc1ccn2nc(-c3ccccc3)cc2n1 (configuration not stated)	.	2%	7%	3.5µM*	3%	-7%
COc1ccc2nc(/C=N/NC(=O)[C@@H]3CCCN3C(=O)OC(C)(C)C)ccc2c1	-12%	-5%	-11%	7.1µM*	12%	4%
COc1ccccc1NC1=C(Cl)C(=O)OC1OC(=O)c1ccco1 (configuration not stated)	-11%	2%	-3%	-1%	-5%	0%
COc1ccccc1-n1c(=O)c(C#N)c(-c2ccc([N+](=O)[O-])cc2)c2cc(C(=O)c3cc(F)ccc3O)cnc21	25%	13%	-10%	1%	7%	7%
COC(=O)c1ccc(COC(=O)CNC(=O)c2ccc(OC)cc2)cc1	-3%	1%	-15%	5µM*	2%	-3%
CC(C)Sc1snnc1-c1ccccc1	21%	4%	?	-3%	-22%	11%
Cn1cc(Cl)c(C(=O)N/N=C/c2ccc3c4c(cccc24)CC3)n1	-14%[56.9 µM]	-3%	-4%	1.3µM*	-5%	-3%
CSc1ccccc1-c1nc(-c2ccncc2)no1	-6%	-7%	1%	3.2µM*	-2%	-7%
C[C@@H]1CN([C@@H](C)CO)C(=O)c2cccc(NS(C)(=O)=O)c2O[C@H]1CN(C)Cc1ccc(Oc2ccccc2)cc1	4%	5%	-14%	-7%	1%	8%
O=C(CCc1nnc(CCCc2ccccc2)o1)NCCCC1CCCC1	19%	2%	-3%	13µM*	-18%	-5%
COc1cccc2cc(-c3nc4ccccc4[nH]3)c(=O)oc12	9%	0%	-8%	3.2µM*	-16%	5%
O=C(NN1CCOCC1)c1ccc(Cl)c([N+](=O)[O-])c1	-8%	7%	2%	-18%	-4%	-2%
COc1ccc(OCC(=O)NCC(c2ccc(OC)cc2)N2CCOCC2)cc1 (configuration not stated)	17%	.	.	.	.	.
